PubChem BioAssay AID624202 (National Center for Advancing Translational Sciences (NCATS), 2012)
The campaign covered roughly 380,000 compounds. About 4,000 (1.1%) were called active. Not shown: some 3% with an inconclusive outcome. Calls follow the shape of the dose curve; as a rule, active = well fitted activation curve with a large enough effect; inconclusive = small, poorly fitted or top-dose-only effect; inactive = no such curve, though single readings can be large or run the other way. Only a selection was taken, and actives are over-represented in it overall.

Assay: qHTS Assay to Identify Small Molecule Activators of BRCA1 Expression; also: nearly all actives have a fitted effect of over 80% in size
Settings: MCF7-BRCA1-FFLuc reporter, luminescence, 48 h
From the text: Functionally, BRCA1 has been implicated in a wide array of cellular activities, including DNA damage repair, cell-cycle checkpoint control, growth inhibition, apoptosis, transcriptional regulation, chromatin remodeling, protein ubiquitylation, and mammary stem cell self-renewal and differentiation. Reduction in BRCA1 levels is associated with an increase in tumor growth and resistance to anti-estrogenic agents, such as tamoxifen, while an increase in BRCA1 expression leads to cell growth arrest and apoptosis. […] The frequent loss of BRCA1 expression in invasive breast cancers in the absence of somatic mutation has been attributed to numerous mechanisms, including hypermethylation of the BRCA1 promoter, exaggerated ubiquitylation of BRCA1 protein, and improper intracellular localization. […]
5microl of MCF7-BRCA1-FFLuc cell suspension (400 cells/microl in phenol-red free MEM) are dispensed into Greiner white solid bottom 1536-well assay plates, yielding a final well density of 2000 cells/well. […] The NCGC in-house luciferase substrate reagent, Buglite, is then added (2.5microl) and plates incubated for 15 minutes, before being transferred to a ViewLux high-throughput CCD imager (PerkinElmer) wherein single end-point measurements of luminescence are acquired using a clear filter. […]
Potency is read from the fitted curve at half-maximal effect.

| Structure (SMILES) | Potency |
| --- | --- |
| O=C(OCC(=O)c1cccs1)C1=COCCO1 | 15.8 µM (active) |
